From PubChem BioAssay (NCI)
Values joined by “and” are separate entries in the source; they are usually repeats but may differ in a detail not shown here. Equal values may be shown once. About 83,000 compounds went through this panel and 20% of them were active in at least one assay; those are over-represented in the sample as a whole.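 Treatment: one concentration, 48 hours, 96-well format. Scoring: percent growth, with anything below 10 considered active.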 Active and inactive are the calls of the source.

Assays:
Experiment in all cases: NCI-60 one-dose screen, 48 h (100 = growth as untreated, 0 = no growth, -100 = all killed)
NCI-H23 lung = details: 10 µM unless noted
NCI-H226 lung = details: 10 µM unless noted
NCI-H322M lung = details: 10 µM unless noted
HOP-62 NSCLC = details: 10 µM unless noted
NCI-H460 lung = details: 10 µM unless noted
NCI-H522 lung = details: 10 µM unless noted
A549/ATCC NSCLC = details: 10 µM unless noted
786-0 renal = details: 10 µM unless noted
COLO 205 colon = details: 10 µM unless noted
DU-145 prostate = details: 10 µM unless noted
K-562 leukemia = details: 10 µM unless noted
MALME-3M melanoma = details: 10 µM unless noted
MDA-MB-231 breast = details: 10 µM unless noted
RXF 393 renal = details: 10 µM unless noted
SF-268 CNS = details: 10 µM unless noted
SF-295 CNS = details: 10 µM unless noted
SF-539 CNS = details: 10 µM unless noted
UACC-257 melanoma = details: 10 µM unless noted
M14 melanoma = details: 10 µM unless noted
HOP-92 NSCLC = details: 10 µM

SMILES	growth (NCI-H23 lung)	growth (NCI-H226 lung)	growth (NCI-H322M lung)	growth (HOP-62 NSCLC)	growth (NCI-H460 lung)	growth (NCI-H522 lung)	growth (A549/ATCC NSCLC)	growth (786-0 renal)	growth (COLO 205 colon)	growth (DU-145 prostate)	growth (K-562 leukemia)	growth (MALME-3M melanoma)	growth (MDA-MB-231 breast)	growth (RXF 393 renal)	growth (SF-268 CNS)	growth (SF-295 CNS)	growth (SF-539 CNS)	growth (UACC-257 melanoma)	growth (M14 melanoma)	growth (HOP-92 NSCLC)
CC[C@@]1(O)C[C@H](OC2CC(N(C)C)C(OC3CC(O)C(OC4CCC(=O)C(C)O4)C(C)O3)C(C)O2)c2c(cc3c(c2O)C(=O)c2c(O)ccc(O)c2C3=O)[C@H]1C(=O)OC (stereo partly drawn)	-8.87% (active)	-55.7% (active)	-17.8% (active)	5.22% (active)	-14.4% (active)	-48.1% (active)	-10.6% (active)	17.3% (inactive)	11.1% (inactive)	1.38% (active)	0.0817% (active)	-12.2% (active)	28.4% (inactive)	12.6% (inactive)	22.7% (inactive)	8.52% (active)	-5.75% (active)	-30.9% (active)	3.55% (active)	
Cc1cc(N=Nc2ccccc2C)ccc1N	79.6% (inactive)	71.1% (inactive)	89.2% (inactive)	69.3% (inactive)	80.7% (inactive)	57.6% (inactive)	47.6% (inactive)	-13.5% (active)	111% (inactive)	68.1% (inactive)	65.7% (inactive)	68.6% (inactive)	75.1% (inactive)	99.6% (inactive)	47.3% (inactive)	83.9% (inactive)	48.9% (inactive)	132% (inactive)		48.8% (inactive)
COc1ccccc1/C=C(/C)[N+](=O)[O-]	88.3% (inactive) and 90.8% (inactive)	100% (inactive) and 105% (inactive)	92.7% (inactive) and 92.2% (inactive)	109% (inactive) and 83.1% (inactive)	87.3% (inactive) and 107% (inactive)	50% (inactive) and 84.5% (inactive)	93.3% (inactive) and 76.9% (inactive)	82.2% (inactive) and 101% (inactive)	67.4% (inactive) and 106% (inactive)	27.7% (inactive) and 107% (inactive)	39.9% (inactive) and 97.5% (inactive)	72.8% (inactive) and 89.3% (inactive)	70% (inactive) and 105% (inactive)	-1.25% (active) and 116% (inactive)	80.5% (inactive) and 99.1% (inactive)	102% (inactive) and 94.6% (inactive)	88% (inactive) and 96.8% (inactive)	80.9% (inactive) and 75% (inactive)	79.2% (inactive) and 95% (inactive)	96.5% (inactive)
